Bioassay records: PubChem BioAssay, National Center for Advancing Translational Sciences (NCATS)
Pf growth 48h: Primary qHTS for delayed death inhibitors of the malarial parasite plastid, 48 hour incubation; P. falciparum luciferase growth in erythrocytes, 48 h; Potency, µM (doses to about 28.7 µM), inactives show top-dose activity change, negative = inhibition, usual class: inhibitors; actives 5.9% (n = 310,000); AID 504832, 2011; further: potency means the concentration at half of the fitted maximal effect; on the % scale 0 is the no-effect control and ±100 the full control effect
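Compounds are pin-transferred into medium, infected erythrocytes (2% hematocrit, 0.1% parasitemia final) are added, and plates sit one parasite generation at 37 C in 5% CO2. Detection reagent is then added and luminescence measured.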
Cycloheximide cs: Cycloheximide Counterscreen for Small Molecule Inhibitors of Shiga Toxin | cell reporter, cycloheximide protein synthesis inhibition counterscreen | max response, % | actives 12% (n = 300,000) | AID 2314, 2010; in the data active means max response mostly above about 13%, no sharp cut-off; inactive means mostly below about 14%; further: read at 38.3 µM for the half of the compounds with a filed dose; 0% is about no effect
Shiga inhibitor: A qHTS for Small Molecule Inhibitors of Shiga Toxin; actives 9.2% (n = 290,000); inhibition, % at 38.7 µM; Vero cells, Shiga toxin protein synthesis inhibition reporter; in the data active means inhibition mostly above about 28%, no sharp cut-off; inactive means mostly below about 43%; further: 0% is about no effect
NS1 function inh: qHTS Assay for Inhibitors of Influenza NS1 Protein Function | Potency, µM (highest dose often 46.1 µM), without a hit: at the highest dose activity, positive = more growth | actives 0.4% (n = 270,000) | AID 2326, 2010; calls by dose curve; further: potency means the concentration at half of the fitted maximal effect; actives are rising curves; nearly all actives have a fitted effect of over 50% in size
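S. cerevisiae expressing influenza A NS1, grown in glucose, washed, then diluted 1:100 into pH 6.0 -URA galactose medium with 23 nl compound. Growth recovery read as OD600; NS1-free strain serves as control.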
Pf growth 96h: Primary qHTS for delayed death inhibitors of the malarial parasite plastid, 96 hour incubation | P. falciparum luciferase reporter growth, 96 h | Potency, µM (doses to about 28.7 µM), without a hit: at the highest dose activity change, negative = inhibition, most hits filed as inhibitors | actives 6.9% (n = 320,000); further: potency means the concentration at half of the fitted maximal effect; on the % scale 0 is the no-effect control and ±100 the full control effect
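Delayed-death screen, second-generation endpoint: infected erythrocytes, 2% hematocrit, 0.05% parasitemia final; 96 hours at 37 C, 5% CO2; luciferase detection reagent; luminescence decrease equals reduced growth.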
SARS PLpro yeast: qHTS of Yeast-based Assay for SARS-CoV PLP; S. cerevisiae expressing SARS-CoV PLpro, growth rescue; Potency, µM (titrated, usually from 32.9 µM), inactives show at the highest dose activity, positive = growth rescue, usual class: activators; actives 0.19% (n = 330,000); AID 485353, 2010; calls by dose curve; further: potency means the concentration at half of the fitted maximal effect; 0% is about no effect; nearly all actives have a fitted effect of over 55% in size
An asterisk follows results filed as active; ? = inconclusive; / = not tested or not shown; [ ] = dose if it differs, or a comment. Only some compounds are listed: those with a hit (about 21% of all), similar ones and a draw of the others. Unless noted, the call rests on the fitted dose curve; in most records, active means well fitted inhibition curve with a large enough effect; inconclusive means small, poorly fitted or top-dose-only effect, or another doubt; inactive means no such curve, though single readings can be large or run the other way.

SMILES	Pf growth 48h	Cycloheximide cs	Shiga inhibitor	NS1 function inh	Pf growth 96h	SARS PLpro yeast
Cc1nc2ccc(NC(=S)NCc3ccccc3)cc2nc1C	47%	27*	35	-6%	-4%	0%
CSc1ccccc1OCc1cc(C(=O)NCCN2CCCc3ccccc32)no1	?	33*	16	27%	9%	-5%
COc1ccc(-c2cc(C(F)(F)F)nc(N3CCN(C)CC3)n2)cc1	13µM*	-4	-21	7%	36%	5%
COc1cc(/C=N/N2C(=O)CSC2=S)cc(Br)c1O	0%	-2	5	-5%	5%	4%
COC(=O)/C(=C\C(=O)c1ccccc1)Nc1cccc(C(F)(F)F)c1	56%	44*	98*	-9%	68%	-8%
CC(=O)Nc1ccc(NC(=O)c2ccc(-c3ccccc3Cl)o2)cc1	42%	/	/	/	-20%	7%
Cc1nc2ccc(C(=O)c3ccccc3)cc2[nH]1	139%	34*	53*	-60%	100%	-8%
COc1ccc(NC(=O)CNC(=O)Cc2cccc3ccccc23)c(OC)c1	?	/	/	/	?	-1%
O=C(COc1ccccc1)N1CCN(CC(O)COc2ccccc2)CC1 (stereo not given)	-12%	-5	32	-1%	15µM*	-2%
O=C(c1ccccc1)n1ccc(-c2cnc(-c3ccccc3)s2)n1	/	40*	97*	-114%	454%	-23%
Cc1ccc(N(CC(O)Cn2c3ccccc3c3ccccc32)S(C)(=O)=O)cc1 (stereo not given)	/	5	2	-1%	?	-1%
CCO[C@@H]1OC(C(=O)N2CCCCCCC2)=C[C@H](c2ccc(C(F)(F)F)cc2)[C@H]1CCCO	-28%	-2	-5	8%	?	0%
CC1Cc2cc(S(=O)(=O)CCC(=O)N3CCN(c4ccccc4)CC3)ccc2N1C(=O)C1CC1 (stereo not given)	-12%	7	1	7%	9.3µM*	3%
Clc1ccc(Oc2nnnn2-c2ccccc2)cc1	33%	15	27	-9%	50%	-3%
CC1CCCCC12NC(=O)N(CC(=O)N1CCc3ccccc3C1)C2=O (stereo not given)	2%	/	/	/	31%	0%
COc1ccc(-c2cc(C(F)F)nc(-n3nc(C)cc3C)n2)cc1	8.3µM*	-2	-21	-50%	?	14%
COC(=O)c1ccc(NS(=O)(=O)c2cccc3cccnc23)cc1	2%	-3	-10	5%	/	1%
CCCSc1ccc(-c2nn(-c3ccccc3)cc2/C=C(/C#N)C(=O)NCCCOC)cc1	1%	-2	-5	8%	3.7µM*	0%
Cc1cc(C)cc(C(=O)NCC(=O)OCC(=O)N2CCN(S(=O)(=O)c3ccc4ccccc4c3)CC2)c1	10%	0	-8	?	-17%	7%
CC(C)(C)C(=O)Nc1nc2c(s1)CN(Cc1ccccc1)CC2	?	44*	67*	0%	?	1%
O=C(O)c1ccc2c(=O)n3cc(C(=O)c4ccccc4O)cc(Cl)c3nc2c1	-6%	34*	-2	?	?	0%
N/C(=N\OC(=O)C1CCCCC1)c1ccc(Br)cc1	78%	23*	51*	-1%	88%	-4%
COc1cc2nc(C3CCC3)n(NC(=O)c3ccco3)c(=O)c2cc1OC	?	-4	-19	-2%	?	-1%
Cc1ccc(-n2nc(-c3ccc(N)cc3)cc2N)cc1	29%	32*	61*	?	?	-20%
Cc1nc2ccccc2n1CCOc1ccccc1	0%	12*	21	0%	-26%	5%
SMILES	Pf growth 48h	Cycloheximide cs	Shiga inhibitor	NS1 function inh	Pf growth 96h	SARS PLpro yeast
O=C(CNC(=O)c1ccccc1)N=Nc1c(O)[nH]c2ccc(Br)cc12	14%	-5	-6	-10%	10%	-7%
COc1ccc2cc(CCC(C)=O)ccc2c1	55%[12.8 µM]	56*	92*	-31%	95%[12.8 µM]	1%
CCOc1ncccc1C(=O)OCC(=O)c1ccc(OC)c(OC)c1	12%	14	-1	/	5%	-4%
CCCCN1C(=O)c2ccc(C(=O)OCC(=O)N3CCN(c4ccccc4)CC3)cc2C1=O	-3%	/	/	/	13%	2%
O=C(Nc1cccc(-c2cn3c(n2)SCC3)c1)c1ccc(Br)o1	17%	17	29	/	0.74µM*	-3%
O=C(CSc1nnc2c(n1)[nH]c1ccc(S(=O)(=O)N3CCOCC3)cc12)Nc1ccc(F)c(F)c1	?	13	-18	/	?	-2%
NCCc1nc2ccccc2s1	12%	5	-5	/	4%	3%
CN/N=C(\Cc1nc2ccccc2[nH]1)c1ccc([N+](=O)[O-])cc1	?	32*	57*	0%	?	-6%
CCOCC(=O)Nc1cc(C(=O)Nc2ccccc2)ccc1Cl	46%	14	18	-36%	105%	-9%
Cc1cc(SCC(=O)N/N=C/c2ccco2)nc2ccccc12	-7%	1	19	-4%	2%	-1%
O=C(N/N=C/C(Cl)=C/c1ccccc1)c1ccncc1	?	14	3	-1%	?	-3%
CCOC(=O)C1CN(S(=O)(=O)c2ccc(Cl)cc2)c2cc(S(=O)(=O)CC)ccc2O1 (stereo not given)	?	-5	29	-18%	-29%	0%
CCOC(=O)c1c(NC(=O)COC(=O)c2nc(Cl)ccc2Cl)sc2c1CCC2	24%	1	-6	5%	?	-1%
Cc1ccc(S(=O)(=O)N(CC2CO2)c2cc(Cl)ccc2Cl)cc1 (stereo not given)	0%	-1	-2	-4%	26%	-2%
COc1cccc(OC)c1C(=O)Nc1ccc2c3c(cccc13)CC2	-8%	1	-9	-52%	-18%	-15%
COc1cccc(C=O)c1OCCCOc1cccc2cccnc12	113%	38*	66*	-21%	0%	0%
O=C(CN1C(=O)NC2(CCCCCC2)C1=O)c1ccc2c(c1)OCCO2	105%	36*	118*	-7%	8.3µM*	-2%
